The record followed here is PubChem BioAssay (NCATS).

The subject of assay [1] is Zika virus NS2B-NS3 protease (linked construct). The assay can be described thus: Primary screen NINDS Rhodamine qHTS for Zika virus inhibitors (AID 1347160). Note: nearly all actives have a fitted effect of over 55% in size. The procedure, abridged:
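Aprotinin served as in-plate control. Conditions: 25 nM linked NS2B-NS3, pH 8.0 Tris buffer, titrated compounds, 15 min preincubation and 15 min reaction with 1.5 microM Rhod110 substrate at room temperature.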

In assay [2] the target is Calcium and integrin-binding protein 1 (Homo sapiens) (UniProt Q99828). Kind of assay: Primary qHTS for Identification of Calcium Integrin Binding Protein 1 (CIB1) Competitor (AID 1508620).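 Note: GST tagged CIB1 binding a fluorescein labelled alphaIIb integrin peptide tracer; top concentration of the series differs between compounds; % is set by controls: 0 for no effect and ±100 for the full control effect.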 The procedure, abridged:
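CIB1-GST (1 uM final) and compound incubated 15 min at room temperature before adding FITC-alphaIIb peptide tracer (100 nM final). Competition for binding read by fluorescence polarization (ex 480, em 540) after another 15 min at room temperature.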
In general terms: qHTS replaces the single test concentration by a dilution series.

A short description of assay [3]: Primary qHTS for inhibitors of nuclear receptor binding SET domain protein 2 (NSD2) in an isogenic RCH-ACV NSD2 p.E1099K mutant (9B) (AID 1645876). Note: potency is the fitted concentration of half-maximal effect; nearly all actives have a fitted effect of over 70% in size.
The nature of assay [4]: Primary qHTS for inhibitors of nuclear receptor binding SET domain protein 2 (NSD2) in an RCH-ACV wild type WT cells (2C) (AID 1645877). Note: potency is the fitted concentration of half-maximal effect; nearly all actives have a fitted effect of over 70% in size.
In assay [5] the target is Phospholipid hydroperoxide glutathione peroxidase GPX4 (Homo sapiens) (UniProt P36969). The assay can be described thus: Primary qHTS Assay for Inhibitors of Recombinant Selenoprotein Glutathione Peroxidase 4 (GPX4) (AID 1845192). Note: nearly all actives have a fitted effect of over 65% in size. Note: potency is the fitted concentration of half-maximal effect. As to conditions: outcome: dose series up to 50 µM unless noted. The procedure, abridged:
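NADPH consumption followed by fluorescence at 340/450 nm, t=0 and after 15 min at room temperature. Reaction started with cumene hydroperoxide (0.5 mM final) after 30 min compound–GPX4 preincubation; final 200 nM GPX4, 100 nM GR, 1 mM GSH, 0.5 mM NADPH.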

The target in assay [6] is Luciferin 4-monooxygenase (Photinus pyralis) (UniProt P08659). Kind of assay: Primary firefly luciferase (FLuc) qHTS assay for identification of artifact compounds. (AID 1845220). Note: nearly all actives have a fitted effect of over 60% in size. The procedure, abridged:
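FLuc 10 nM; luciferin 10 uM; ATP 10 uM; Tris-acetate pH 7.6, Mg-acetate 10 mM; 15 min RT preincubation; 5 min reaction; luminescence.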

The test system of assay [7] is Nanoluciferase (engineered Oplophorus gracilirostris luciferase). Kind of assay: Primary Nanoluciferase (NLuc) qHTS assay for identification of artifact compounds. (AID 1845222).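 Note: NLuc secreted into diluted conditioned medium of S16 cells; 0% = DMSO and -100% = no enzyme.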 In outline:
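NLuc from S16 cell medium (1:55) plus test compounds, 15 min, room temperature. Luminescence after Nano-Glo (1:100) addition, 5 min.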

The nature of assay [8]: Primary redox qHTS assay for identification of artifact compounds. (AID 1845223).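 Note: 0% = DMSO and 100% = reference compound.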 In outline: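 Redox-cycling detection via DTT (250 uM final) oxidation coupled to Amplex Red (25 uM)/HRP (250 mU/mL) in HBSS. 15 min preincubation plus 30 min after DTT, room temperature. Ex/Em 525/598 nm; 4-parameter Hill fit against DMSO and 10 uM DA3003.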
For another assay, the system named is C33A. Kind of assay: Primary qHTS to identify gynecologic anti-cancer compounds using libraries of approved drugs and bioactive compounds (AID 1345084). Note: % is set by controls: 0 for no effect and ±100 for the full control effect; nearly all actives have a fitted effect of over 55% in size. To be noted: Gynecologic cancer cell panel viability, ATPlite luminescence, 48 h; series mostly up to 57.5 µM. In outline:
(§1)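 Cells, 1,000 per well, plated 16 h, then exposed 48 h at 37 C to compounds. Viability by ATPlite luminescence after 15 min at room temperature.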

Another assay relates to CASKI. Described as above. To be noted: Gynecologic cancer cell panel viability, ATPlite luminescence, 48 h; series mostly up to 57.5 µM. In outline: as §1
In general terms: In ATP-based viability assays light output follows the ATP content of the culture.

The test system of a further assay is Es-2. The assay is described as above. As to conditions: Gynecologic cancer cell panel viability, ATPlite luminescence, 48 h; series mostly up to 57.5 µM. In outline:
as §1

A further assay has as its system HeLa. The assay is described as above. To be noted: Gynecologic cancer cell panel viability, ATPlite luminescence, 48 h; series mostly up to 57.5 µM. In outline: as §1
In a further assay the test system is Hek293T. Described as above. As to conditions: Gynecologic cancer cell panel viability, ATPlite luminescence, 48 h, control line for the selectivity index; series mostly up to 57.5 µM. The procedure, abridged:
as §1

In the next assay the test system is JEG-3. The assay is described as above. To be noted: Gynecologic cancer cell panel viability, ATPlite luminescence, 48 h; series mostly up to 57.5 µM. In outline: as §1
Another assay has as its system Tov-21-G. Described as above. To be noted: Gynecologic cancer cell panel viability, ATPlite luminescence, 48 h; series mostly up to 57.5 µM. In outline:
as §1

The next assay deals with Tov112D. Described as above. As to conditions: Gynecologic cancer cell panel viability, ATPlite luminescence, 48 h; series mostly up to 57.5 µM. In outline: as §1
The target in assay [9] is Glutathione peroxidase 1 (Homo sapiens) (UniProt P07203). The assay can be described thus: Primary qHTS Assay for Inhibitors of Recombinant Selenoprotein Glutathione Peroxidase 1 (GPX1) (AID 1845191). Note: % is set by controls: 0 for no effect and ±100 for the full control effect; nearly all actives have a fitted effect of over 65% in size. The procedure, abridged: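 NADPH consumption tracked by fluorescence at 340/450 nm between t=0 and t=15 min, room temperature. Final mix: 10 nM GPX1, 100 nM glutathione reductase, 1 mM GSH, 0.5 mM NADPH, 0.5 mM cumene hydroperoxide, 0.01% BSA; 30 min compound–enzyme preincubation.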
Glutathione peroxidase 1 (Homo sapiens), sequence (P07203 whole entry, looked up): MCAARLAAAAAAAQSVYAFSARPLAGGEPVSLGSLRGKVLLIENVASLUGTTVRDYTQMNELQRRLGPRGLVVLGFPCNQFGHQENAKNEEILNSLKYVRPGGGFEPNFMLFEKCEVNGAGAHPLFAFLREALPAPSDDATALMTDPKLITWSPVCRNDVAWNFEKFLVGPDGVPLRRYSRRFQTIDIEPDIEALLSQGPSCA

Assay [10] can be described thus: qHTS drug screen for cell cycle checkpoint inhibitors in PARPi-resistant BRCA-mutant ovarian cancer cell lines. (AID 1963452; calls by dose curve). To be noted: PEO1/OlaR viability, CellTiter-Glo luminescence, 96 h, stronger effect = lower value. The procedure, abridged:
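PEO1, PEO4 and PEO1/OlaR ovarian cancer cells, 600 per well, exposed 96 h at 37C to a dilution series. Viability read by CellTiter-Glo luminescence, normalized to DMSO and empty wells; activity summarized as Z-AUC.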

The subject of a further assay is HaCat. Kind of assay: Cytotoxic Profiling of Annotated Libraries Using Quantitative High-Throughput Screening (AID 1296008). For max response: % is set by controls: 0 for no effect and ±100 for the full control effect. Note: nearly all actives have a fitted effect of over 60% in size. Note: potency is the fitted concentration of half-maximal effect. As to conditions: Five cell lines viability, CellTiter-Glo ATP luminescence, 48-72 h; max response: stronger effect = lower value. The procedure, abridged: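 Cytotoxicity was measured as CellTiter-Glo ATP luminescence, read after 10 min at room temperature. Compound treatment of the cells lasted 48 or 72 hr at 37 degrees Celsius in a qHTS format.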

In a further assay the test system is OV90. The assay can be described thus: Primary qHTS to identify gynecologic anti-cancer compounds using libraries of approved drugs and bioactive compounds (AID 1345084). Note: % is set by controls: 0 for no effect and ±100 for the full control effect; nearly all actives have a fitted effect of over 55% in size. As to conditions: Gynecologic cancer cell panel viability, ATPlite luminescence, 48 h; series mostly up to 57.5 µM. The procedure, abridged:
as §1

The structures appear in SMILES notation. “And” between values parts separate entries of the source, which are not always exact repeats. Identical values can stand only once. Inconclusive results are not listed. The source made the active and inactive calls. Unless noted, calls come from the whole dose curve; as a rule, active = well fitted curve in the direction sought with a large enough effect; inconclusive = small, poorly fitted or top-dose-only effect, or another doubt; inactive = no such curve, though single readings can be large; an effect the other way counts as inactive or inconclusive.

Calcium and integrin-binding protein 1 (Homo sapiens), sequence (Q99828 whole entry, looked up): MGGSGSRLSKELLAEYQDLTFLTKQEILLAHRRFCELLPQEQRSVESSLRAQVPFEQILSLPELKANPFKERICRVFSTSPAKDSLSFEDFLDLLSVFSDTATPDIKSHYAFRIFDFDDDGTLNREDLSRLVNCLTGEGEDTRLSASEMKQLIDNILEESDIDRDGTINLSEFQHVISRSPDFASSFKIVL
Phospholipid hydroperoxide glutathione peroxidase GPX4 (Homo sapiens), sequence (P36969 whole entry, looked up): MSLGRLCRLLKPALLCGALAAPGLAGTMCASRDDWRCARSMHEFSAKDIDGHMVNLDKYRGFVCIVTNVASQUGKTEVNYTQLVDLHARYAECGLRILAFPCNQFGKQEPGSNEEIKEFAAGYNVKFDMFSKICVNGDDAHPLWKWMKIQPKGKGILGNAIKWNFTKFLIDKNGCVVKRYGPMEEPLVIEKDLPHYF

On to `CN(C)CCCNc1nc(CN2CCN(C(c3ccc(Cl)cc3)c3ccc(Cl)cc3)CC2)nc2ccccc12`, for which the Potency entry (in assay [1]; in assay [5]; in assay [6]; in [7]; in [8]; in the assay on C33A) was “inactive” each time. The Potency entry with CASKI, in the assay on Es-2, in the assay on HeLa, in the assay with Hek293T, in the assay on JEG-3 and in the assay with Tov-21-G was “inactive” throughout. Also, the Potency entry in the assay on Tov112D is “inactive”. For the same molecule, in assay [2], the result was inactive. Also, the Potency was 9.16 µM (active) in [3] and 7.28 µM (active) in [4].

`CNC(=O)c1cccc2cc(Oc3ccnc4cc(OCC5(N)CC5)c(OC)cc34)ccc12`: the Potency result (in assay [1]; in assay [9]; in assay [5]; in [6]; in assay [7]; in the assay on C33A) was “inactive” each time. Also, the Potency entry in the assay with CASKI, with Es-2, with HeLa, in the assay on Hek293T, with JEG-3 and in the assay with Tov-21-G was “inactive” in each case. Further, the Potency entry in the assay on Tov112D is “inactive”. For the same molecule, the result (in assay [2]; in the assay with HaCat) was inactive. For the same molecule, the Potency in [3] is 14.8 µM (active) and 20.6 µM (active); in assay [4], 10.5 µM (active) and 23.1 µM (active). For the same molecule, the Z-AUC in assay [10] was 0.323 (inactive); in [10] (measured here: PEO1 parental Z-AUC), 0.465; in [10] (measured here: PEO4 Z-AUC) it was 0.47.

On to `N#CCC(C1CCCC1)n1cc(-c2ncnc3[nH]ccc23)cn1` (centres undefined), for which the outcome (in [2]; in the assay with HaCat) was inactive. Besides, the figures for the Potency in [3], in assay [4] and in assay [5] were 12.9 µM (active), 20.5 µM (active) and 18 µM (active), respectively. The Potency result (in assay [6]; in [7]; in assay [8]; in the assay with C33A; in the assay on CASKI; with Es-2) was “inactive” throughout. For the same molecule, the Potency result with HeLa, in the assay on Hek293T, in the assay on JEG-3, in the assay on OV90, with Tov-21-G and in the assay with Tov112D was “inactive” each time.

In the case of `CC1CCC2C(C)(C)C(O)CCC2(C)C12Cc1c(O)cc3c(c1O2)CN(C(CCCN=C(N)N)C(=O)O)C3=O` (centres undefined), the Potency result in assay [1], in assay [9], in assay [5], in assay [6], in [7] and in assay [8] was “inactive” throughout. The Potency result in the assay on C33A, in the assay with CASKI, in the assay with Es-2, in the assay on HeLa, in the assay with JEG-3 and in the assay on OV90 was “inactive” in each case. In addition, the Potency entry with Tov-21-G is “inactive”. For the same molecule, the result (in assay [2]; with HaCat) was inactive. The Potency in assay [4] is 8.93 µM (active).

Turning to `N#Cc1c[nH]c2c(C(=O)N3CCN(CCc4ccc(F)cc4)CC3)cccc12`, the outcome in [2] was inactive. Also, the Potency entry (in assay [9]; in assay [6]; in [7]; in assay [8]; in the assay on C33A; with CASKI) was “inactive” throughout. Moreover, the Potency entry with Es-2, with HeLa, with Hek293T, with JEG-3, in the assay on OV90 and with Tov-21-G was “inactive” each time. The Potency result in the assay on Tov112D was “inactive”. The max response with HaCat was -7.89% (inactive).

As for `CC[C@H](CO)Nc1nc(Nc2cccc(-c3ccccn3)c2)c2ncn(C(C)C)c2n1`, the Potency result (in [1]; in [9]; in [5]; in assay [6]; in assay [7]; in the assay with C33A) was “inactive” each time. For the same molecule, the Potency entry with CASKI, in the assay on Es-2, in the assay on HeLa, in the assay on Hek293T, in the assay with JEG-3 and in the assay with Tov112D was “inactive” throughout. Also, the result in [2] was inactive. Besides, the Potency in assay [4] was 16.3 µM (active); in the assay with HaCat it was 18.4 µM (active).
